Laboratory results from the supplement of paper PMC10849652.
About 8,800 targets were measured; listed, in parts, are those with a hit and a random draw of the rest. About 0.5% of all pairs of compound and target were hits.

Experiments:
Assay in all cases: log2 fold change, soluble protein after heating vs DMSO (PISA); higher = thermal stabilisation; K562 lysate, 10 uM; active = over 0.2 and 3.5 SD of the protein, either way, in both replicates (recomputed)
nilotinib = compound: Cc1cn(-c2cc(NC(=O)c3ccc(C)c(Nc4nccc(-c5cccnc5)n4)c3)cc(C(F)(F)F)c2)cn1 [nilotinib]
Outline: (§1)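 A 30 min treatment with 10 μM compound was applied to crude K562 extract at 1 mg/mL protein in PBS pH 7.4 with 1 mM MgCl2. Heating for 3 min spanned 48°C-58°C, after which aliquots were pooled, adjusted to 0.5% NP-40 at 4°C and spun at 21,000xg for 90 min. TMTpro 16plex LC-MS/MS of the supernatant, with channel sums equalised, gave values recorded as log-two fold change in thermal stability against solvent controls, from duplicates.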

[1] = compound: Cc1nc(Nc2n[nH]c3c2CN(C(=O)N[C@H](CN(C)C)c2ccccc2)C3(C)C)c2sccc2n1
Outline: as §1

dasatinib = compound: Cc1nc(Nc2ncc(C(=O)Nc3c(C)cccc3Cl)s2)cc(N2CCN(CCO)CC2)n1 [dasatinib]
Outline: as §1

[2] = compound: Cc1ncc(-c2ccnc(Nc3ccc(S(C)(=O)=O)cc3)n2)n1C(C)C
Outline: as §1

[3] = compound: Cn1cc(-c2ccc3c(c2)CCN3C(=O)Cc2cccc(C(F)(F)F)c2)c2c(N)ncnc21
Outline: as §1

quisinostat = compound: Cn1cc(CNCC2CCN(c3ncc(C(=O)NO)cn3)CC2)c2ccccc21 [quisinostat]
Outline: as §1

tipifarnib = compound: Cn1cncc1[C@@](N)(c1ccc(Cl)cc1)c1ccc2c(c1)c(-c1cccc(Cl)c1)cc(=O)n2C [tipifarnib]
Outline: as §1

[4] = compound: NC(=O)Nc1cc(-c2cccc(F)c2)sc1C(=O)N[C@H]1CCCNC1
Outline: as §1

[5] = compound: NC(=O)c1cnc(N[C@@H]2CCCC[C@@H]2N)nc1Nc1cccc(-n2nccn2)c1
Outline: as §1

[6] = compound: NC1(c2ccc(-c3nc4ccn5c(=O)[nH]nc5c4cc3-c3ccccc3)cc2)CCC1
Outline: as §1

[7] = compound: NCC(=O)Nc1ccc(-n2nc(C(F)(F)F)cc2-c2ccc3c(ccc4ccccc43)c2)cc1
Outline: as §1

vorinostat = compound: O=C(CCCCCCC(=O)Nc1ccccc1)NO [vorinostat]
Outline: as §1

silmitasertib = compound: O=C(O)c1ccc2c(c1)nc(Nc1cccc(Cl)c1)c1ccncc12 [silmitasertib]
Outline: as §1

[8] = compound: O=C1NC(=O)C(c2cnc3ccccn23)=C1c1cn2c3c(cc(F)cc13)CN(C(=O)N1CCCCC1)CC2
Outline: as §1

entospletinib = compound: c1cn2cc(-c3ccc4cn[nH]c4c3)nc(Nc3ccc(N4CCOCC4)cc3)c2n1 [entospletinib]
Outline: as §1

Measured: log2 fold change

SMTN isoform 6 (UniProt P53814)
Sequence of UniProt P53814 (P53814 whole entry, looked up): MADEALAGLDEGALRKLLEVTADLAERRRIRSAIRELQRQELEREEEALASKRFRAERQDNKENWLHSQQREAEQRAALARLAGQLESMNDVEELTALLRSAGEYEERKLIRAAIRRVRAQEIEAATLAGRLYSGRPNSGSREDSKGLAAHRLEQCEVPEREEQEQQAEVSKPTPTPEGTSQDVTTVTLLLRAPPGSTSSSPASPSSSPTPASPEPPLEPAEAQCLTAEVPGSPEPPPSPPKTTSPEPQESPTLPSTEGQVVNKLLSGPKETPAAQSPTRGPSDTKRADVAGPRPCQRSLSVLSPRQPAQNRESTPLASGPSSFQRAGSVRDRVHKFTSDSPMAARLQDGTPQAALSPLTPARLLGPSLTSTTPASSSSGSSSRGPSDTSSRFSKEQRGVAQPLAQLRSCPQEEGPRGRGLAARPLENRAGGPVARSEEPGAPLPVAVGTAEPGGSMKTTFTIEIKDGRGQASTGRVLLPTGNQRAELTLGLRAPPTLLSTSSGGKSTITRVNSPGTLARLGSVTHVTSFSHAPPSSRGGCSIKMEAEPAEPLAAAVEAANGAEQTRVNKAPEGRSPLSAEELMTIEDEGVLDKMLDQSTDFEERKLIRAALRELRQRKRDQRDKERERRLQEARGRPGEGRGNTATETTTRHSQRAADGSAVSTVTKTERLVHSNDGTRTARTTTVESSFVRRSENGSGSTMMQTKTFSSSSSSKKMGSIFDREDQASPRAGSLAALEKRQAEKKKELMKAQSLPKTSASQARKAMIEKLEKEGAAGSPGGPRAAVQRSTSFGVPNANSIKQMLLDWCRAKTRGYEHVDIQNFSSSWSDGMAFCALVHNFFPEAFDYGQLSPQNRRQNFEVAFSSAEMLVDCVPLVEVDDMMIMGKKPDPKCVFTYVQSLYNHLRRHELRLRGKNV
inactive: nilotinib -0.011 | [1] 0.134 | dasatinib -0.055 | [2] -0.022 | [3] 0.031 | quisinostat -0.065 | tipifarnib -0.019 | [4] 0.021 | [5] -0.005 | [6] 0.089 | [7] -0.021 | vorinostat -0.088 | silmitasertib -0.007 | [8] -0.034 | entospletinib 0.013

SNRPF (UniProt P62306)
Sequence of UniProt P62306 (P62306 whole entry, looked up): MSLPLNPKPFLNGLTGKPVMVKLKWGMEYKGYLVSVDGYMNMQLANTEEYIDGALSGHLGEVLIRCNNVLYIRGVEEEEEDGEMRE
inactive: nilotinib -0.044 | [1] 0.063 | dasatinib 0.005 | [2] 0.013 | [3] -0.156 | quisinostat -0.276 | tipifarnib -0.037 | [4] 0 | [5] -0.044 | [6] 0.013 | [7] -0.019 | vorinostat -0.014 | silmitasertib -0.001 | [8] -0.01 | entospletinib -0.016

SPR (UniProt P35270)
inactive: nilotinib -0.063 | [1] 0.01 | dasatinib 0.201 | [2] 0.012 | [3] 0.075 | quisinostat 0.077 | tipifarnib 0.035 | [4] 0.01 | [5] 0.02 | [6] 0.009 | [7] -0.037 | vorinostat -0.199 | silmitasertib 0.308 | [8] 0.219 | entospletinib 0.003

SLC40A1 (UniProt Q9NP59)
Sequence of UniProt Q9NP59 (Q9NP59 whole entry, looked up): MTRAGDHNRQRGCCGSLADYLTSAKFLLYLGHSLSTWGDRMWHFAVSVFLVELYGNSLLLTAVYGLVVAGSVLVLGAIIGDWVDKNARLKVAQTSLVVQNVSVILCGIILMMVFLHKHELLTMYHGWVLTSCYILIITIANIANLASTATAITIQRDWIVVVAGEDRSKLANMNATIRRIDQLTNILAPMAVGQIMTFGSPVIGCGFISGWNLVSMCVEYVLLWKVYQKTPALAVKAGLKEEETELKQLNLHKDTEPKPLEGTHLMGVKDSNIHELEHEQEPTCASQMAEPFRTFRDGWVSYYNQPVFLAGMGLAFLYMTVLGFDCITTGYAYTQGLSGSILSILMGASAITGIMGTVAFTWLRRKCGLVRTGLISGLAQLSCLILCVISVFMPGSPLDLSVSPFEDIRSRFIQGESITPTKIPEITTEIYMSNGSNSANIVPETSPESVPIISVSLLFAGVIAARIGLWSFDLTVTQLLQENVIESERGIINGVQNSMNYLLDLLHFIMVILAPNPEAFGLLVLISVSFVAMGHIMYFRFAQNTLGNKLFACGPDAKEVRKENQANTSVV
inactive: nilotinib 0.009 | [1] 0.131 | dasatinib -0.077 | [2] 0.015 | [3] -0.02 | quisinostat -0.079 | tipifarnib -0.118 | [4] 0.167 | [5] -0.035 | [6] -0.185 | [7] 0.005 | vorinostat 0.046 | silmitasertib 0 | [8] -0.016 | entospletinib 0.022

STK36 (UniProt Q9NRP7)
Sequence of UniProt Q9NRP7 (Q9NRP7 whole entry, looked up): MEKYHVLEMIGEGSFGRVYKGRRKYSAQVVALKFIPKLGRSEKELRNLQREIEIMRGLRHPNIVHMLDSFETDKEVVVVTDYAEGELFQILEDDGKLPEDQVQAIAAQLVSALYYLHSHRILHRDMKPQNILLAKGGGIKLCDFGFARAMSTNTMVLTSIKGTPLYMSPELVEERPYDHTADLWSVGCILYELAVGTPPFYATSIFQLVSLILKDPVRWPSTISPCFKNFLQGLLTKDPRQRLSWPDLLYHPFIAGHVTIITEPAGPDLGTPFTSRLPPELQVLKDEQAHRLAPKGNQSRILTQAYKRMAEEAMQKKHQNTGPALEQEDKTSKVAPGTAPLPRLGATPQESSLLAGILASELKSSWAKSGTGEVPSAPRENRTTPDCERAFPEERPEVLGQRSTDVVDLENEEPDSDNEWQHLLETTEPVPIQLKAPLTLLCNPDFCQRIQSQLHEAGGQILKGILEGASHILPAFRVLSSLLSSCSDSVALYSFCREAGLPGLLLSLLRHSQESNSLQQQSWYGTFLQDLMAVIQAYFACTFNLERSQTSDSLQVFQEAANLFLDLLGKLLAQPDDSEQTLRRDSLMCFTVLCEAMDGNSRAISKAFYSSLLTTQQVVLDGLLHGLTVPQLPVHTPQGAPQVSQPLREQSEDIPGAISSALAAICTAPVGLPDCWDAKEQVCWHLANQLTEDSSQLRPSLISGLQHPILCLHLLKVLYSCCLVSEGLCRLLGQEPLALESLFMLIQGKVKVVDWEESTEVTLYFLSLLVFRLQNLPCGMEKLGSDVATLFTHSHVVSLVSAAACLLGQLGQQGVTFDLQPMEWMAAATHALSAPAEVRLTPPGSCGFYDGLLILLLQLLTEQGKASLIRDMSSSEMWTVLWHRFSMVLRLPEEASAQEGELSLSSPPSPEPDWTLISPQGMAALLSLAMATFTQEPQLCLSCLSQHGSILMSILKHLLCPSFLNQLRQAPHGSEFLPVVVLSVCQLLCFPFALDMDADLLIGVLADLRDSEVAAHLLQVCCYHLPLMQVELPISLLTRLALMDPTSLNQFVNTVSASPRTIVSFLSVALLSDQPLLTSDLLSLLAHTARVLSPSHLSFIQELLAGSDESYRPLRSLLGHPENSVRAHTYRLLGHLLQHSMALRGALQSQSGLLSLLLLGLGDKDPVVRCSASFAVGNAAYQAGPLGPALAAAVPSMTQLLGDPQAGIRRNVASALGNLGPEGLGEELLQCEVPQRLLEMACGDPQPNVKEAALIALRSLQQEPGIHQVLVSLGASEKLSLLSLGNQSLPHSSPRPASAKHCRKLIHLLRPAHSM
active: quisinostat -1.31
inactive: nilotinib 0.081 | [1] -0.179 | dasatinib -0.142 | [2] -0.02 | [3] -0.113 | tipifarnib -0.059 | [4] 0.059 | [5] 0.117 | [6] -0.265 | [7] 0.283 | vorinostat 0.143 | silmitasertib -0.032 | [8] 0.101 | entospletinib -0.031

SLC38A10 (UniProt Q9HBR0)
Sequence of UniProt Q9HBR0 (Q9HBR0 whole entry, looked up): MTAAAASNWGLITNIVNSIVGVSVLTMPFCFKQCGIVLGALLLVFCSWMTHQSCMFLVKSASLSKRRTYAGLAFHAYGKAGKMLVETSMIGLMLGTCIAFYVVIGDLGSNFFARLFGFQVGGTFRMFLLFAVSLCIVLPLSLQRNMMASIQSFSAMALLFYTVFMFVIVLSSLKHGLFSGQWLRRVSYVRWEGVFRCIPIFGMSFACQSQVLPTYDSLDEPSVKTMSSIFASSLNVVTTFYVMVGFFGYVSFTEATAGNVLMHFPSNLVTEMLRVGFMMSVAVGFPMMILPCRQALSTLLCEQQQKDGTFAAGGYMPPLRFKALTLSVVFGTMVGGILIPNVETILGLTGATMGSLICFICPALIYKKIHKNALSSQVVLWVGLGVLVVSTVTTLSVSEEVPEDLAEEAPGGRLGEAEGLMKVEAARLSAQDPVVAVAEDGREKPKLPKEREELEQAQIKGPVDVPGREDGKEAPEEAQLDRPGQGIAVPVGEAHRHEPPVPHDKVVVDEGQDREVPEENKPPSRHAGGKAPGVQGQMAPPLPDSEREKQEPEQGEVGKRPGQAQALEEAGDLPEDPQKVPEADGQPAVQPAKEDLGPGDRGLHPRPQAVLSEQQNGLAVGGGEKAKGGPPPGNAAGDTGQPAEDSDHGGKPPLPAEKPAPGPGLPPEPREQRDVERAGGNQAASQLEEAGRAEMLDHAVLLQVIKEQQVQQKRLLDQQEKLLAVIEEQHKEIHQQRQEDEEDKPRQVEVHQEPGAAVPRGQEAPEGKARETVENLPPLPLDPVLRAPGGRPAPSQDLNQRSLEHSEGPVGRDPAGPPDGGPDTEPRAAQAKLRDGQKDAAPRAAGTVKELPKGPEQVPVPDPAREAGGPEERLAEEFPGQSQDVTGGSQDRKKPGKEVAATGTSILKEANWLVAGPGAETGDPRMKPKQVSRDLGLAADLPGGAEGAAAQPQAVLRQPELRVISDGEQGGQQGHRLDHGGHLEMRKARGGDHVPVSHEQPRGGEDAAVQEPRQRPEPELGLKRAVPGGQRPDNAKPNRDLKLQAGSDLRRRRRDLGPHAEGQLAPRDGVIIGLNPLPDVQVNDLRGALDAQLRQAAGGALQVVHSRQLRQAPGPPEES
inactive: nilotinib 0.072 | [1] -0.073 | dasatinib -0.009 | [2] 0.05 | [3] -0.031 | quisinostat -0.013 | tipifarnib 0.047 | [4] -0.039 | [5] 0.01 | [6] 0.023 | [7] -0.034 | vorinostat 0.044 | silmitasertib -0.013 | [8] 0.08 | entospletinib 0.024

SPATA5L1 (UniProt Q9BVQ7)
active: vorinostat -0.408
inactive: nilotinib -0.012 | [1] -0.003 | dasatinib -0.115 | [2] 0.016 | [3] 0.093 | quisinostat -0.059 | tipifarnib 0.028 | [4] 0.047 | [5] 0.039 | [6] -0.092 | [7] 0.029 | silmitasertib 0.138 | [8] 0.035 | entospletinib -0.021

SPG11 (UniProt Q96JI7)
inactive: nilotinib -0.024 | [1] 0.026 | dasatinib -0.052 | [2] 0.026 | [3] 0.025 | quisinostat -0.048 | tipifarnib -0.007 | [4] -0.017 | [5] 0.05 | [6] -0.046 | [7] -0.001 | silmitasertib 0.062 | [8] 0.04 | entospletinib -0.098
active: vorinostat -0.399

SH3GL3 isoform 3 (UniProt Q99963)
Sequence of UniProt Q99963 (Q99963 whole entry, looked up): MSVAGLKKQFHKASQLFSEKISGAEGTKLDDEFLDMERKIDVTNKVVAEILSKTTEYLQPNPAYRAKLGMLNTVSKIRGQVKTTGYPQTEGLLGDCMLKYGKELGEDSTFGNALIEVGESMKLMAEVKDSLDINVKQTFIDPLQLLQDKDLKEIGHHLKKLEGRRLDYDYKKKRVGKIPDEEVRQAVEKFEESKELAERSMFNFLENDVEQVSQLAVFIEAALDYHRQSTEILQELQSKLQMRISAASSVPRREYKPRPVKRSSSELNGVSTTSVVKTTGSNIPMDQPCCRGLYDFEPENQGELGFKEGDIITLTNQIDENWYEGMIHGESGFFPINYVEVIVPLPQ
inactive: nilotinib -0.075 | [1] -0.113 | dasatinib -0.067 | [2] 0.096 | [3] -0.007 | quisinostat -0.033 | tipifarnib 0.029 | [4] 0.075 | [5] 0.024 | [6] -0.011 | [7] 0.108 | vorinostat -0.091 | silmitasertib 0.028 | [8] 0.01 | entospletinib 0.01

STK4 (UniProt Q13043)
Sequence of UniProt Q13043 (Q13043 whole entry, looked up): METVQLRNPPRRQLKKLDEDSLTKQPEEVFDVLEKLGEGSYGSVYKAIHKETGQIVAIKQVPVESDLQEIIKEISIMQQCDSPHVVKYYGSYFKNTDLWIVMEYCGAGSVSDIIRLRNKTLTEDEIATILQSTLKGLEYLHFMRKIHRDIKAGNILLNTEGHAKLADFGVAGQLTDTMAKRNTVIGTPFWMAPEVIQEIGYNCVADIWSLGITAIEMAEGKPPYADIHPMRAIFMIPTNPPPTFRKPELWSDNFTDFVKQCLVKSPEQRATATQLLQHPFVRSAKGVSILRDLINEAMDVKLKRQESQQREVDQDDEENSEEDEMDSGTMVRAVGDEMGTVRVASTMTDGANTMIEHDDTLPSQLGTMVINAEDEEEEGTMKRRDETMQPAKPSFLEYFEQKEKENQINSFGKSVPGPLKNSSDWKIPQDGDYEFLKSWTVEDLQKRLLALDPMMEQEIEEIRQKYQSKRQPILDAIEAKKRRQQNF
inactive: nilotinib -0.077 | [1] 0.343 | dasatinib 0.214 | [2] 0.177 | [3] 0.282 | quisinostat -0.105 | tipifarnib -0.047 | [5] 0.134 | [6] -0.016 | [7] 0.054 | vorinostat -0.134 | silmitasertib 0.024 | [8] 0.041 | entospletinib 0.047
active: [4] 0.585
